Activity calls are given as the source filed them. The calls were made as follows: active = hit-call score of the fitted dose curve at least 0.9, where 1 is the maximum; inactive = score below 0.9.
Test: ATG_RORE_CIS: Attagene CIS-FACTORIAL HepG2 Assay for human RAR-related Orphan Receptor Element (RORE) (AID 2282959)
Details: HepG2 Attagene cis-factorial RORE reporter, mRNA; actives raise or lower the signal
Protocol: ATG_CIS is a cell-based, multiplexed-readout assay that uses HepG2, a human liver cell line, with measurements taken at 24 hours after chemical dosing in a 24-well plate.ATG_RORE_CIS is one of 52 assay component(s) measured or calculated from the ATG_CIS assay. It is designed to make measurements of mRNA induction, a form of inducible reporter, as detected with fluorescence intensity signals by Reverse transcription polymerase chain reaction (RT-PCR) and Capillary electrophoresis technology.Data from the assay component ATG_RORE_CIS was analyzed into 1 assay endpoint. This assay endpoint, ATG_RORE_CIS, was analyzed with bidirectional fitting relative to DMSO as the negative control and baseline of activity. Using a type of inducible reporter, measures of mRNA for gain or loss-of-signal activity can be used to understand the reporter gene at the transcription factor-level as they relate to the gene RORA and RORB and RORC. Furthermore, this assay endpoint can be referred to as a primary readout, because this assay has produced multiple assay endpoints where this one serves a reporter gene function. To generalize the intended target to other relatable targets, this assay endpoint is annotated to the nuclear receptor intended target family, where the subfamily is orphan.
Human liver HepG2 cells are transiently transfected with multiple reporter transcription units (MRTUs) in 6-well plates using FuGene 6 reagent (Roche; 3 ml FuGene/1 mg DNA). The MRTU constructs are regulated by a cis-regulating element (promoter). […] A major difference between the CIS and TRANS system is that in CIS activities of endogenous TFs are measured, whereas the TRANS assay evaluates changes in activities of exogenous, chimeric NR-Gal4 proteins. […] At the end of 24 hour incubation, total RNA was isolated using TriZol reagent (Invitrogen). The isolated RNA is then reverse-transcribed using oligo(dT) primer and Mo-MLV reverse transcriptase (Invitrogen) with DNAse I (Ambion) treatment for 30 min. The one-tenth of the produced cDNA was amplified by PCR using Taq DNA polymerase (Invitrogen) and two reporter sequence-specific primers. The PCR products were fluorescently labeled by primer extension with 6-arboxyfluorescein (6-FAM) 5'-labeled reporter sequence-specific primer (2 min at 95 C, 20 s at 68 C and 10 min at 72 C) and these products were digested with 5U of HpaI (New England Biolabs) for 2h at 37 C. The fragments were purified using Qiaquick PCR columns (Qiagen), analyzed on an ABI 3130xL genetic analyzer (Applied Biosystems) with peak positions identified by using a set of X-rhodamine (ROX)-labeled MapMarker1000 molecular weight standards (BioVentures). The raw capillary electrophoresis data was processed using Attagraph software (Attagene).

Row | SMILES | outcome | AC50
1 | CN(C)c1ccc(O)c2c1C[C@H]1C[C@H]3[C@H](N(C)C)C(=O)C(C(N)=O)=C(O)[C@@]3(O)C(=O)C1=C2O | inactive | 
2 | CCCCCCCCCCCCN | inactive | 
3 | Cc1cccc(Nc2ccccc2C(=O)O)c1C | inactive | 
4 | BrC1CCC(Br)C(Br)CCC(Br)C(Br)CCC1Br (stereo not given) | inactive | 
5 | CCCCCCCCCCCCCCCC(=O)OC[C@H](O)[C@H]1OC(=O)C(O)=C1O | inactive | 
6 | CCCC/C=C\CCCCCCCCCC=O | inactive | 
7 | CC1CC(OC(=O)c2ccccc2O)CC(C)(C)C1 (stereo not given) | inactive | 
8 | CC1(C)C(=O)N(Br)C(=O)N1Cl | inactive | 
9 | CC(=O)[O][Al][O]C(C)=O | inactive | 
10 | CC(C)=CCC/C(C)=C/COC=O | inactive | 
11 | CC(C)(C)C(=O)c1ccccc1 | inactive | 
12 | CC(=O)Nc1ccc(C)cc1C | inactive | 
13 | C=C(C)[C@@H]1CC[C@@H](C)C[C@@H]1O | inactive | 
14 | CC1COc2ccccc2N1C(=O)C(Cl)Cl (stereo not given) | inactive | 
15 | CC(C)(C)c1n[nH]c(=S)n(N)c1=O | inactive | 
16 | C[Si](O[Si](C)(C)C)O[Si](C)(C)C | inactive | 
17 | O=C1O[C@@H]2[C@@H](O)[C@H](O)O[C@@H]2[C@H]1O | inactive | 
18 | CCCCCCOC(=O)CC | inactive | 
19 | CCN(CC)CCOC(=O)c1ccc(N)cc1 | inactive | 
20 | O=C1OC2(c3cc(Br)c(O)c(Br)c3Oc3c2cc(Br)c(O)c3Br)c2c(Cl)c(Cl)c(Cl)c(Cl)c21 |  | 50.2 µM (active)

Row | SMILES | outcome | AC50
21 | O=C(Oc1ccccc1)c1ccc(O)cc1 | inactive | 
22 | CCCCCCCCCCCCCOS(=O)(=O)O | inactive | 
23 | O=C(Cl)c1cccc(C(=O)Cl)c1 | inactive | 
24 | O=Cc1ccc(Cl)c([N+](=O)[O-])c1 | inactive | 
25 | CC1CCC(C(C)(C)O)CC1 (stereo not given) | inactive | 
26 | O=C[C@H](O)[C@H](O)[C@H](O)CO | inactive | 
27 | Nc1cc([N+](=O)[O-])ccc1Cl | inactive | 
28 | CC1(C)[C@H](C(=O)OCc2cccc(Oc3ccccc3)c2)[C@@H]1C=C(Cl)Cl | inactive | 
29 | CCCCNC(=O)NS(=O)(=O)c1ccc(C)cc1 | inactive | 
30 | CC(CC(C)(C)C)CC(C)(C)CC(C)(C)C (stereo not given) | inactive | 
31 | CCc1c(C)cc(N)c(CC)c1N | inactive | 
32 | CC(C)Oc1ccccc1O | inactive | 
33 | CCCCCCCCCCCCCCCCCC(=O)OCC(CC)CCCC (stereo not given) | inactive | 
34 | O=C(O)COCCN1CCN(C(c2ccccc2)c2ccc(Cl)cc2)CC1 (stereo not given) | inactive | 
35 | OCCOCCOCCOCCO | inactive | 
36 | COc1cccc(OC)c1 | inactive | 
37 | O=C(COc1ccc(Cl)cc1)N1CCN(Cc2ccc3c(c2)OCO3)CC1 | inactive | 
38 | NCCCCCCN | inactive | 
39 | O=[N+]([O-])c1cc(C(F)(F)F)ccc1Cl | inactive | 
40 | CC(C)(C)c1cc(CCC(=O)NN)cc(C(C)(C)C)c1O | inactive | 

— PubChem BioAssay (EPA / NIEHS)
